These results are taken from ChEMBL document CHEMBL4513216, “Probing the Open Global Health Chemical Diversity Library for Multistage-Active Starting Points for Next-Generation Antimalarials” (ACS Infect Dis, 2020).

In all, about 65,000 compounds went through this assay and about 2,100 (3.2%) showed an effect of 50% or more. The median lay at about -52%. The sample as a whole holds a higher share of strong results than the screen did.

The subject of this assay is Plasmodium falciparum. The assay can be described thus: Screen against P. falciparum Asexual Blood Stage (ABS), at 5uM. It counts as functional, Dd2. To be noted: tested at 5 uM.
As to `CN(Cc1ccco1)C[C@H]1OC[C@@H]2CCN(Cc3ccncc3)C[C@@H]21`, the INHIBITION is 2.4%. The result for `Cc1nc[nH]c1CN1CCCC12CCN(c1nc3ccccc3s1)CC2` reads 24.2%; that for `CC(C)Oc1ccc(CNC(=O)NCc2ccncc2)cc1F`, -9.03%; that for `COc1ccc(CN2C[C@@H](CN(C)C)[C@@H](CO)C2)cc1CN1CCCC1`, -71%.

Take `CC(C)N(C)C(=O)C1CCN(Cc2cnc3ccccn23)CC1`: the INHIBITION is reported as -38.4%. The result for `CC1=N[C@@]2(CC[C@@H]3CN(Cc4ccccc4F)C[C@@H]32)C(=O)N1CC1CC1` reads 67.6%; that for `COc1ccc(CCN(C)CCS(=O)(=O)c2ccc(Cl)cc2)cc1OC`, -7.75%; that for `CC(=O)N(Cc1ncc(C)o1)C1CCN(Cc2nccn2C)C1` (stereo not given), -133%.

Take `CC1CCCCN1CCNC(=O)c1ccn(-c2ccc(F)cc2)n1` (stereo not given): the INHIBITION was 34.6%.

Turning to `COc1c(CNC2CCCOc3ccccc32)c(C(C)C)nn1C` (stereo not given), the INHIBITION was found to be 52.2%. The result for `Cc1nc(CN2CCN(C(=O)C(C(C)C)n3cncn3)CC2)cs1` (stereo not given) reads -61.1%; that for `Cc1nnc(NCc2cccnc2OCC(F)(F)F)c(C#N)c1C`, -46.2%; that for `O=c1[nH]c2nc(N3CCSCC3)ncc2c(=O)n1-c1ccc(F)cc1`, -26.3%.

Consider `OC1(CN2CCN(c3cccc(C(F)(F)F)c3)CC2)CNCCOC1` (stereo not given), for which the INHIBITION amounted to 57%. The result for `OC1(CN2CCCCC2)CCN(c2nccc(C(F)(F)F)n2)C1` (stereo not given) reads -41.9%. Consider `CS(=O)(=O)N1CC2(CCN(C(=O)c3ccncc3)CC2)c2ccccc21`, for which the INHIBITION was -67.5%. For `Cc1cnn(CC2CCN(CC(O)c3ccc(F)cc3)CC2)c1` (stereo not given), the INHIBITION is reported as 29.3%. The same measure for `Cc1cc2n(n1)CCN(c1nc(N)nc3c1CCNCC3)C2`: -75.3%; for `CCN1CCC(NC(=O)NCC(O)c2ccc(Cl)c(F)c2)CC1` (stereo not given): -34.9%.

In the case of `CN(C)c1cc(CNC(=O)c2cc(Cl)ccn2)ccn1`, the INHIBITION is listed as -158%. The result for `CC1CCN(CCCNS(=O)(=O)c2cc(F)cc(F)c2)CC1` reads 63.3%; that for `CCN(C)CC(=O)N1CCc2nc(NC)nc(C(=O)N3CCCC3)c2C1`, -14.4%. The result for `Cc1cc(C)n(CC(C)NC(=O)NCc2c(C)cc(C)[nH]c2=O)n1` (stereo not given) reads -51.8%; that for `O=S(=O)(c1cccc(Cl)c1)N1CCCC(Cn2cncn2)C1` (stereo not given), -36.3%; that for `CN(C)CCCNC(=O)c1cnc(Cc2ccc(F)cc2)s1`, 27.4%. As to `Cc1cnc(N2CCc3c(c(COc4cncnc4)nn3C)C2)nc1`, the INHIBITION is -95%.

On to `Cn1cc(CN2CCCCC2c2ccc(-c3cnn(C)c3)nc2)cn1` (stereo not given), for which the INHIBITION is reported as -15.7%. The result for `O=C(Cn1ccc(-c2ccccc2)n1)N1CCN(C(=O)C2CC2)CC1` reads -54.1%; that for `CN(Cc1cccnc1)Cc1cncc2c1CCN(c1ccccn1)C2`, -26.1%. In the case of `Cc1ccc(C(=O)N2C[C@@H]3[C@@H](C2)OCC(=O)N3Cc2cccnc2)o1`, the INHIBITION was -84.3%. The result for `Cc1ccc(C(=O)NCc2ccnc(C3CCCOC3)n2)s1` (stereo not given) reads 53.3%.

Regarding `COc1cc(F)ccc1-c1cc(CO)ccn1`, the INHIBITION was -92%. The same measure for `Cc1nc(C)c(S(=O)(=O)NC(=O)c2sccc2C)s1`: -118%; for `CC(C)OCc1ncn2c1CN(Cc1ccoc1)CCC2`: -4.62%. With `COc1c(CNC2CCCOc3ccc(F)cc32)c(C)nn1C` (stereo not given), the INHIBITION is 29%. The same measure for `Cc1ccc(CN(Cc2c[nH]cn2)C2CC(C)(C)NC(C)(C)C2)o1`: -50.8%; for `CCc1nccn1CCC(=O)N1C[C@@H]2CC[C@H]1CN(C(=O)N(C)C)C2`: -28.8%. The result for `CS(=O)(=O)N1CC2(CCCN(CC3CC3)C2)Cc2ccccc21` (stereo not given) reads 69.8%. Turning to `CS(=O)(=O)N1CCC(c2ccncn2)CC1`, the INHIBITION is recorded as -94.7%. The result for `Cn1ccnc1C(=O)N[C@@H]1CN(CC2CCOCC2)[C@@H]2CCCO[C@@H]21` reads -60%; that for `CC(C)c1noc(CN2CCC(c3nc4cc(Cl)ccc4o3)CC2)n1`, -72.4%; that for `CN1CCN(c2ccccc2NC(=O)c2ccco2)CC1`, 32.7%. The result for `Cc1cc(CN(C)C(=O)Nc2ccccc2C)no1` reads -85.5%.

For `CCOCc1ccc(CNC2=NCCCN2)cc1`, the INHIBITION came to 55.7%. In the case of `COCCN(C)C(=O)c1nc2c(s1)CCCN2c1ccc(C)nn1`, the INHIBITION is -53.3%. The result for `Cc1ccccc1OCC1CCCN(c2cc(N)nc(N)n2)C1` (stereo not given) reads 44.5%; that for `CC(C1CCN(Cc2cccc(OC(F)F)c2)CC1)N1CCOCC1` (stereo not given), 68.3%; that for `N#CC1(NC(=O)Cc2cc(Cl)c3c(c2)OCCO3)CCC1`, -75%. With `COc1ncccc1CN1CCC2(CC1)CN(c1ccccn1)CCO2`, the INHIBITION was 56.5%. The result for `CS(=O)(=O)N1CCC2(CCN(C(=O)c3cccnc3)CC2)C1` reads -35.5%; that for `COc1ccc(CNC(C)c2ccc(Cl)c(Cl)c2)c(OC)c1OC` (stereo not given), 66%; that for `CC(=O)N1CCC(n2ccc(-c3cnc(NCC(C)C)nc3)n2)CC1`, -32.2%. Consider `O=C(NCc1ccco1)[C@H]1CC[C@@H]2[C@@H](CCN2Cc2cccnc2)O1`, for which the INHIBITION is reported as -34.5%.

`Cc1nn(C)c2nc(N(CCN(C)C)C3CCCC3)sc12`: the INHIBITION is on record as -9.31%.

With `c1ccc(C2CCCN(Cc3cc4n(n3)CCNC4)CC2)cc1` (stereo not given), the INHIBITION was 37.2%. The result for `Cc1ccc(OC2(C(=O)NC(C)Cc3ccncc3)CCNCC2)cc1` (stereo not given) reads -39.1%. In the case of `CCCc1nc(N2CCN(Cc3ccccn3)CC2)c2cnn(C)c2n1`, the INHIBITION was determined as 19.2%. Consider `c1coc(-c2noc(CN3CCCC(Cn4cncn4)C3)n2)c1` (stereo not given), for which the INHIBITION is reported as -29%. The result for `O=C(c1ccc2[nH]ccc2c1)N1CCn2cc(CN3CCCC3)nc2C1` reads -38.2%; that for `CC/C=C(\C)CN1CCC(CNC(=O)c2c[nH]c(=O)c(Cl)c2)C1` (stereo not given), -7.22%. The same measure for `CN1CCCc2cc(-c3cncn3CC(=O)NC(C)(C)C)ccc21`: -38.6%; for `Cc1ccc(C)c(S(=O)(=O)NC(=O)c2ccc(C)[nH]c2=O)c1`: -134%; for `Cc1ccc(-c2noc(CN3CCOC(CN(C)C)C3)n2)cc1F` (stereo not given): 53.2%. As to `c1cc(CN2CCCC2)cc(-n2ccnc2-c2ccncc2)c1`, the INHIBITION is 6.67%. The result for `COc1ccccc1N1CCC(CNCc2cccc(O)c2)C1` (stereo not given) reads 56.8%. The result for `CCc1c(C)nc2cc(C3CCN(Cc4ccccc4F)C3)nn2c1O` (stereo not given) reads 51.6%. The result for `Cc1cnn(CCNCc2csc(-c3ccc(C)o3)n2)c1` reads -32.6%; that for `COCCCC1CCCCN1S(=O)(=O)c1cccc(C#N)c1` (stereo not given), -16.1%; that for `O=C(NCCCN1CCCCCC1=O)c1n[nH]c(=O)c2ccccc12`, -16.5%.

For `CC(O)CN1CCC(CNCc2ccccc2Cl)CC1` (stereo not given), the INHIBITION is 44.5%. The same measure for `CCC1=NC2(CCC(C(=O)Nc3ccc(C)nc3)CC2)C(=O)N1C` (stereo not given): -28.2%. The result for `COc1c(CNC2(c3ccc(Cl)cc3)CCC2)c(C)nn1C` reads 60.5%; that for `Cc1ccc2nc(C3CCCN3Cc3scnc3C)[nH]c2c1` (stereo not given), -84.1%; that for `CN(C)CCn1ccnc1C1CCCN(c2cc(N)ncn2)C1` (stereo not given), -52.8%. In the case of `CCCn1ccnc1-c1nccn1CCn1cnnc1`, the INHIBITION turned out to be -36%.

As for `CS(=O)(=O)CCN1CCN(c2ccc(Cl)cn2)CC1`, the INHIBITION is 0.0372%. The result for `COCC(=O)N1CCN(Cc2cccnc2)c2ncccc2C1` reads -53.1%; that for `COCCNC(=O)Nc1ccc(-n2cncn2)c(F)c1`, -29%. Consider `COc1cc(N2C[C@H]3CCC[C@@H](CN4CCCC4)[C@H]3C2)ncn1`, for which the INHIBITION was -13.2%.

Take `O=C(NCCN1CCCCC1)c1cccc(Cl)c1Cl`: the INHIBITION is given as 50.5%. The same measure for `O=C1CC2(CNCCN(C(=O)Nc3ccccc3)C2)CN1` (stereo not given): -59.9%; for `Cc1ccc(CN2CCOCC3(CCN(Cc4cccs4)C3)C2)o1` (stereo not given): 41.9%; for `CN(Cc1ccc(-n2cccn2)cc1)c1cc(N)nc(N)n1`: 41.7%. The result for `CN1C(=O)CC[C@@H]2[C@H]1CCN2S(=O)(=O)c1cccs1` reads 47.1%; that for `CN1C(=O)c2cccc(NC(=O)c3cccc(S(C)(=O)=O)c3)c2C1=O`, -15.8%. The result for `CCn1nc2c(cc1=O)CN(CC(=O)Nc1nncs1)CC2` reads -35%; that for `COc1ccc(C(C)CCNC2CCN(c3ccccn3)CC2)cc1` (stereo not given), 68.2%; that for `CN(Cc1ccco1)C[C@H]1OC[C@@H]2CCN(Cc3cccnc3)C[C@@H]21`, -38.5%. As for `OC1CCN(Cc2cc3c(cc2Br)OCCO3)CC1`, the INHIBITION is -16.3%. The same measure for `O=C(CCn1ccc2cc(Br)ccc21)NC[C@@H]1CCCN2CCCC[C@H]12`: 67.1%; for `CCN(C(=O)CN1CCn2c(nnc2C2CC2)C1)C1=CCCCC1`: -67.6%.

With `CN1CCCN(c2nccc(-c3c[nH]c4ccc(Br)cc34)n2)CC1`, the INHIBITION is listed as 43.1%.

For `Cc1cc(-c2nccs2)nc(C2CCN(Cc3cccs3)CC2)n1`, the INHIBITION is 16.1%.

For the molecule `CC(=O)N1CC[C@H](c2nc3cc(C)ccc3o2)C1`, the INHIBITION is on record as -68.8%. The result for `CC(NC1(CNS(C)(=O)=O)CCOCC1)c1ccccc1` (stereo not given) reads 0.206%. The result for `CC(OCC1CC1)C(=O)Nc1cccc(C(=O)Nc2ccncc2)c1` (stereo not given) reads -140%; that for `COCC(=O)NC(C)c1sc(-c2ccccc2F)nc1C` (stereo not given), -22.6%; that for `c1coc(-c2nnc(CN3CCCC(CN4CCCCCC4)C3)o2)c1` (stereo not given), -67.1%. The result for `CCOCCN1CCN(Cc2cccc(C(=O)N(C)C)c2)CC1` reads -117%; that for `CN(C)C(=O)CN1C(=O)CCC12CCN(Cc1ccc(F)cc1)CC2`, -99.9%; that for `Cc1cc(C)n(C2CN(Cc3ccccn3)C2)n1`, -90.2%.

Take `Cc1cc(-c2cnc(N3CCN(C)CC3)nc2C(C)C)on1`: the INHIBITION was determined as 52.5%. Take `CCOc1ccnc(N2CCCN(c3nc(C4CC4)ns3)CC2)n1`: the INHIBITION is reported as 52.1%. On to `COCCN1CCCC12CCN(Cc1cncn1C)CC2`, for which the INHIBITION is given as -12.2%. Turning to `CC(NC(=O)Nc1ccc(-c2csnn2)cc1)C(=O)NC(C)(C)C` (stereo not given), the INHIBITION was -94.8%.
